Compounds with a hit are over-represented: about 8% of the library has one in this group of screens.
Pyk2 oligo antag – blocks oligomerization of human Pyk2 in cells | Q293 cells, Pyk2 FERM NanoBiT luminescence; active compounds read low | AID 1347419 | 0.83% of 99,000 active | z-score (the deposit names both 25 µM and 10 µM) | Q14289;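 active means Z-score of -3 or lower, scaled per plate to the spread of control and sample wells; inactive means z-score above -3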;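 further: negative z-score means lost luminescence so less FERM oligomerization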
PostGolgi ctrl – growth of the yeast control strain, post-Golgi counter-screen; AID 738; inhibition, % at 10 µM; efflux-deficient yeast background strain, growth absorbance A615, 16 h; 5% of 98,000 active
PostGolgi yeast – growth inhibition of a yeast mutant, post-Golgi transport screen. 0.9% of 98,000 active. post-Golgi transport phenotypic cell assay. inhibition, % at 10 µM;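 further: yeast cells grown in 1536-well plates; yeast grown about 18 h at 30C before absorbance read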
Cav32 inh – blocks human Cav3.2 T-type calcium channel; B-score at 10 µM; AID 449739; Cav3.2-expressing cells, Fluo-4 calcium fluorescence FDSS; active compounds read low; O95180; 4% of 100,000 active;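 active means single-dose well whose peak fluorescence ratio is a statistical outlier from its plate by either plate-standardised score or position-corrected B-score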
* marks the source's active call; other numbers are inactive results; x = not tested or not shown. Unless noted, no stated cut-off is given here; in the data, active means inhibition above about 30%; inactive means the rest.

SMILES	Pyk2 oligo antag	PostGolgi ctrl	PostGolgi yeast	Cav32 inh
O[C@@H]([C@H](O)[C@H](O)CBr)[C@H](O)CBr	x	x	x	0.5
N#C/C(=N\Nc1c(Cl)cccc1Cl)C(=O)NN	0.24	9	2	0.24
COc1cccc(C2c3c(-c4cc(Cl)c(C)cc4O)n[nH]c3C(=O)N2Cc2cccnc2)c1 (configuration not stated)	-3.7*	16	1	1.1
C=C1CCN([C@H](C(=O)NCc2ccc(Cl)cc2)C(C)C)S(=O)(=O)c2ccccc21	x	x	x	-0.95
Cc1ccc(NC(=O)c2cc(S(=O)(=O)N3CCCCC3)cs2)cc1	-0.63	6	1	-4.8*
CC1CCc2nc(NC(=O)Cc3cccs3)sc2C1 (configuration not stated)	-0.48	13	-13	-2.8
O=C(N/N=C\c1ccc(COc2ccc([N+](=O)[O-])cc2)o1)c1cccc(Cl)c1	-0.42	6	-8	-7.6*
CCOC(=S)N/C(=N\S(=O)(=O)c1ccc(C)cc1)c1ccccc1	-0.02	10	-2	1.4
CCC(C)(NC(=O)c1cccc(N2C(=O)CSC2c2ccccc2)c1)C(=O)Nc1ccccc1C (configuration not stated)	-0.03	8	-8	-5.1*
Cc1csc(N2CCc3ccccc32)n1	-0.08	31*	13	-0.029
O=C(Cn1cnc2ccc(Br)cc2c1=O)c1cccs1	-0.5	21	-4	0.96
C=C(C)COc1ccc(-c2ncncc2Oc2ccc(OC)cc2)c(O)c1	-0.76	19	66*	-0.07
Cc1ccc(C(O)(COC(=O)C(C)C)COC(=O)C(C)C)c(O)c1	x	x	x	-1.4
Cc1ccc(N/C=C(/C#N)c2ccsc2)cc1C	-0.44	39*	-2	-1.1
CCOC(=O)C(C)Oc1ccc2c(C)cc(=O)oc2c1C(C)=O (configuration not stated)	0.33	3	33*	0.29
O=C(CSc1nn(-c2ccc(F)cc2)c(=S)s1)N1CCN(C(=O)c2ccco2)CC1	0.69	21	5	-0.89
CCOC(=O)C1CCCN(C(=O)c2ccc3c(c2)NC(=O)C(N2CCOCC2)S3)C1 (configuration not stated)	1.9	0	-7	-0.26
O=C(Cn1cc2c(n1)CCCCC2)N1CCc2ccccc2C1	x	12	3	0.47
O=C(COc1ccc(S(=O)(=O)N2CCc3ccccc32)cc1Cl)NCc1ccccn1	0.38	17	4	-1.8
CCc1ccc(C(=O)N/N=C/c2cccc3ccccc23)nc1	-0.74	x	x	x
CCn1c(SC(C)C(=O)OC)nnc1-c1c[nH]c2ccccc12 (configuration not stated)	x	13	0	0.98
CC1(C)CC(=O)C2=C(C1)Oc1ncn(CCCn3ccnc3)c(=N)c1C2c1ccccc1 (configuration not stated)	-0.29	7	7	-2
CC1=CCC(C(=O)N/N=C/c2cccs2)C(c2ccc(F)cc2)C1 (configuration not stated)	-0.62	45*	3	-5.3*
O=C1C=C(Nc2ccc(Cl)cc2)CC(c2ccc(Cl)cc2)C1 (configuration not stated)	-0.15	52*	8	-1
CC(=O)N1CCc2cc(S(=O)(=O)NC(CC(C)C)C(=O)N3CCn4c3nc3ccccc34)ccc21 (configuration not stated)	-3.7*	9	3	0.99
SMILES	Pyk2 oligo antag	PostGolgi ctrl	PostGolgi yeast	Cav32 inh
COc1ccc(/C=N/n2c(-c3cccs3)n[nH]c2=S)cc1	-0.46	40*	2	0.0089
O=c1c(-c2nnc(SCc3ccc(Cl)c(Cl)c3)o2)cccn1Cc1ccccc1	-0.14	54*	8	-0.15
CC(C)CCN(C(=O)Nc1ccccc1)C(C)c1cccs1 (configuration not stated)	0.52	14	3	-4.8*
Cc1ccc(Nc2nc(N)nc(CN3CCN(Cc4ccc5c(c4)OCO5)CC3)n2)cc1Cl	-0.85	-5	6	-5.2*
O=C(CN1CCN(c2ccc(Cl)cc2)CC1)Nc1ccc(F)cc1	2.3	16	-5	-4.5*
CC(=O)Nc1ccc(NS(=O)(=O)c2ccc3ccccc3c2)cc1	-0.44	4	-6	-0.33
CCOC(=O)Cc1csc(NC(=O)C(C)(C)CC)n1	0.34	7	15	0.27
O=C(c1ncc[nH]1)c1ccccc1C(=O)N1CCOCC1	0.78	33*	-1	-0.054
Cc1ccc(S(=O)(=O)c2nc(N3CCOCC3)sc2Cl)cc1	-0.68	18	-3	-0.12
Cc1occc1-c1nnc(SCC(=O)Nc2nccs2)n1CCc1ccccc1	x	2	-24	-3
c1ccc(C(c2nnnn2Cc2ccco2)N2CCN(C3CCCC3)CC2)cc1 (configuration not stated)	-0.23	0	-5	0.4
O=S1(=O)C=C(Oc2ccc3ccccc3c2)c2ccccc21	-0.86	34*	-7	-0.3
COc1c(C(CC(C)C)OC(C)=O)ccc2c1C(=O)OCc1cc(C)cc(O)c1O2 (configuration not stated)	x	x	x	-3.8*
N/C(=N\OC(=O)C(c1ccccc1)c1ccccc1)c1ccccn1	-2	x	x	0.53
O=C(CSc1ccsc1[N+](=O)[O-])NCCc1ccc(Cl)cc1	-0.43	3	-4	-0.57

Screens from PubChem BioAssay.
